We go through 91 compounds from PubChem BioAssay AID652017 (The Scripps Research Institute Molecular Screening Center, 2013).

The campaign covered roughly 370,000 compounds. About 3,800 (1%) were called active. No stated cut-off is given here; in the data, active means activation above about 7.8%; inactive means the rest. For the sample, actives were picked, then their nearest neighbours and some compounds at random.

This assay is described as follows: SMARCA2 (BRM) function activators, primary screen, cell-based, luminescence, high throughput (AID 652017).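 Further: 0% = vehicle wells and 100% = reference activator wells.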 The note with it: MG213 cells, MMTV-luciferase reporter, dexamethasone, overnight; at 9.1 µM; hits give high values.
Consider `N#Cc1cccc(NC(=O)COC(=O)c2ccccc2C(=O)c2ccc(Cl)c([N+](=O)[O-])c2)c1`, for which the activation is 6.3% (inactive). In the case of `COC(=O)c1ccc(CSc2nnc(N)s2)o1` it was -1.46% (inactive). The same measure for `COc1cc(CN2CCC(C(N)=O)CC2)ccc1OCc1ccccc1`: 10.4% (active). `O=C(Cn1ncc(N2CCCC2)c(Br)c1=O)c1ccc(Cl)cc1`: the activation is 9.66% (active). With `CC(=O)c1ccc(NC(=O)c2sc3nc4n(c(=O)c3c2C)CCCCC4)cc1`, the activation is 9.72% (active). In the case of `Cc1cc(NC(=O)CSCc2nc(-c3cccc(Cl)c3)oc2C)no1` it was -4.35% (inactive); in that of `O=C(CSc1nc2ccccc2s1)NN=Cc1ccc(O)cc1O`, -6.37% (inactive); in that of `Cc1c(N=Nc2ccc(N(C)C)cc2)c(=O)n(-c2ccccc2)n1C`, 7.84% (active). In the case of `CCOc1ccc(NC(=S)N2CCC(N(C)CC3CCCO3)CC2)cc1` (stereo unspecified) it was 4.49% (inactive); in that of `NS(=O)(=O)c1ccccc1NC(=O)c1c(O)c2ccccc2[nH]c1=O`, 9.94% (active); in that of `CCC(C)[C@@H](C(=O)OC)N(CCc1cn(Cc2ccccc2)nn1)S(=O)(=O)c1ccccc1Br` (stereo partly specified), -5.37% (inactive). With `COc1ccc(Cn2ccc3ccc(-c4ccc5ccn(Cc6ccccc6C)c5c4)cc32)cc1`, the activation was -1.41% (inactive). In the case of `COCn1c(COc2ccccc2)nc2ccccc21` it was 9.21% (active); in that of `CCOC(=O)[C@]12CCCC3=C1N(CCC3)C(=O)[C@@H](CC(=O)NCc1cccs1)C2`, -4.78% (inactive). Regarding `Cc1ccccc1CN1CCCCC(NC(=O)Nc2ccccc2F)C1=O` (stereo unspecified), the activation is -2.59% (inactive).

On to `Cc1nn(Cc2ccc(F)cc2)c(C)c1NC(=O)c1cccnc1Cl`, for which the activation was 11.7% (active). The same measure for `COC(=O)C1CN(CC(C)C)CCS(=O)(=O)N1Cc1ccc(F)cc1` (stereo unspecified): 1.2% (inactive). Take `CCOc1ccc(N(CC(=O)Nc2c(C)n(C)n(-c3ccccc3)c2=O)S(=O)(=O)c2ccc(Cl)s2)cc1`: the activation was 3.83% (inactive).

As to `O=[N+]([O-])c1ccc2c(c1)Nc1nc3ccccc3nc1N2`, the activation is 15.2% (active). The same measure for `CCOC(=O)c1cnc2sccn2c1=O`: -1.74% (inactive); for `COc1ccc([C@H]2OC(=O)C[C@H]2C(=O)N2CCN(c3ccccc3F)CC2)cc1OC`: -3.16% (inactive).

For `CN(CC(=O)Nc1cccc(F)c1)C(=O)C1CSC2(C)CCC(=O)N12` (stereo unspecified), the activation was -0.29% (inactive).

As for `Cc1ccccc1-n1cc(CNC(=O)CC2C(=O)NCCN2C/C=C/c2ccccc2)cn1` (stereo unspecified), the activation is -1.02% (inactive). As to `O=C1Nc2ccccc2OC1CC(=O)N1CCCCCCC1` (stereo unspecified), the activation was 0.95% (inactive). In the case of `COc1ccc(-n2c(COc3ccccc3)nnc2SCC(=O)Nc2ccc3c(c2)OCO3)cc1`, the activation was -4.96% (inactive). The same measure for `O=C(Nc1ccccn1)C1CCN(S(=O)(=O)c2ccc3c(c2)OCCO3)CC1`: -2.23% (inactive).

As for `Cc1ccc(C(=O)Nc2nc(N)n(-c3ccccc3)n2)cc1`, the activation was -1.21% (inactive). The same measure for `Cc1ccc(C)c(NC(=O)CCS(=O)(=O)c2ccccc2)c1`: 0.55% (inactive).

Turning to `O=S(=O)(c1ccc(F)cc1)n1ccc(-c2cnc(-c3ccccc3)s2)n1`, the activation was 0.36% (inactive). Take `COC(=O)C[C@@H]1CC[C@@H]2[C@@H](COc3ccc(NC(=O)Nc4ccc(F)c(F)c4)cc3C(=O)N2C)O1`: the activation is -2.75% (inactive). As to `S=C(NCCCc1cnc[nH]1)NCCCN(Cc1ccc(Cl)c(Cl)c1)c1ccc(Br)cn1`, the activation was -3.8% (inactive).

In the case of `COC(=O)c1cc(S(=O)(=O)N2CCN(C(=O)C3CCCO3)CC2)cn1C` (stereo unspecified), the activation was -1.22% (inactive). The same measure for `NC(=O)c1oc2ccccc2c1NC(=O)CS(=O)(=O)c1ccccc1`: -2.91% (inactive).

For `CN1CCc2c(sc3c2c(NCc2ccco2)nc2nnnn23)C1`, the activation is 0.32% (inactive). In the case of `CC(CCN1CCC(C(O)(c2ccccc2)c2ccccc2)CC1)Oc1ccc(C(F)(F)F)cc1` (stereo unspecified) it was 0.64% (inactive). The same measure for `COC(=O)[C@]12C[C@H](CC(=O)NCc3ccccc3)C(=O)N(CCc3ccc(OC)c(OC)c3)C1=C[C@H](C(C)(C)C)O[C@@H]2C`: -3.03% (inactive); for `CSCCC(C(=O)NC(C)(C)C)n1c(-c2ccccc2)nc2ccccc21` (stereo unspecified): -3.19% (inactive). In the case of `C=CC(=O)OCCOCCOCCOCCOC(=O)C=C`, the activation is 13.1% (active).

With `O=C1CCC(C(=O)N2CCCCO2)CN1Cc1cccc(C(F)(F)F)c1` (stereo unspecified), the activation was -2.44% (inactive). In the case of `COc1ccc(-c2cc(C(F)(F)F)nc(S(C)(=O)=O)n2)cc1OC` it was -11.1% (inactive).

In the case of `Cc1ccc(S(=O)(=O)NC(C)C(=O)NCc2ccc(Cl)cc2)cc1` (stereo unspecified), the activation is 8.48% (active). The same measure for `COc1ccc(-n2c(SCC(=O)Nc3ccc(C)c(Cl)c3)nc3ccccc3c2=O)cc1`: -5.45% (inactive); for `Cn1nnnc1NCc1ccc(Cl)c(Cl)c1`: -0.94% (inactive). In the case of `C=CCN1C(=O)[C@@H](CC(=O)NCCCCc2ccccc2)[C@]2(C(=O)OCC)CCCCC/C=C/12` it was -5.79% (inactive); in that of `CCOC(=O)Nc1ccc(S(=O)(=O)N(C)C(C)C)cc1`, -0.48% (inactive).

Turning to `CN(C)S(=O)(=O)c1ccc2oc(SCC(=O)Nc3ccccc3F)nc2c1`, the activation is 12% (active).

As to `COc1cccc(-c2cnc(OC(C)(C)C)nc2OC(C)(C)C)c1`, the activation was -2.58% (inactive). For `COc1ccc(Cn2cc(COC(=O)N(C)Cc3ccccc3)nn2)cc1`, the activation is 0.64% (inactive). The same measure for `CCOc1ccc(-n2c(SCC(=O)Nc3cc(C)c(NC(=O)c4ccccc4)cc3OC)nnc2-c2cccc(Cl)c2)cc1`: -5.83% (inactive); for `Cc1cc(OC(=O)c2ccccc2)c([N+](=O)[O-])c(=O)[nH]1`: 7.86% (active); for `Cc1ccc(NC(=O)c2cnc(SCC(=O)NCC3CCCO3)n(C)c2=O)cc1` (stereo unspecified): 8.79% (active).

As to `CN(C)CCNC(=O)c1ccc(Cl)c2cc3ccccc3nc12`, the activation is 56.5% (active).

Consider `CCOC(=O)C(=O)N(Cc1ccccc1)c1ccccc1C(=O)Nc1cc(OC)ccc1OC`, for which the activation is -5.19% (inactive). The same measure for `O=C(CSc1n[nH]c(-c2cccnc2)n1)Nc1ccnc2ccccc12`: -1.59% (inactive). On to `O=C(Nc1nc2ccc(Cl)cc2s1)c1cc(-c2ccc(Cl)cc2)nc2ccccc12`, for which the activation is -3.62% (inactive).

In the case of `COC(=O)[C@]12C[C@H](CC(=O)N3CCN(C(=O)C4CC4)CC3)C(=O)N(CCC3=CCCCC3)C1=C[C@H](C(C)C)O[C@@H]2C1CC1`, the activation was 0.49% (inactive). In the case of `Nn1c(SCC(=O)Nc2ccc(S(N)(=O)=O)cc2)nnc1-c1n[nH]c2c1CCC2` it was 0.23% (inactive).

For `CCOC(=O)[C@]12CCCC=C1N(Cc1ccc(OC)cc1)C(=O)[C@@H]2CC(=O)NCc1cccs1`, the activation is -2.09% (inactive). The same measure for `Cc1ccc(C(=O)OC2=CC(=O)CC(C)(C)C2)cc1`: 2.66% (inactive); for `CN1C[C@]2(C=C3CCCCC3n3c(=O)n(-c4ccccc4)c(=O)n32)N=C1NC(=O)c1ccccc1` (stereo partly specified): -3.36% (inactive); for `COc1ccccc1C(=O)CSc1nnc(-c2ccccn2)n1-c1ccccc1`: 5.55% (inactive). In the case of `Cc1cccc(C)c1NC(=O)c1ccc(CN2CCc3ccccc3C2)cc1` it was -1.14% (inactive); in that of `C=CCN(C)CC#Cc1ccccc1`, 0.78% (inactive); in that of `C#CCN([C@H](C(=O)OC)C(C)CC)S(=O)(=O)c1ccccc1Br` (stereo partly specified), -1.68% (inactive). In the case of `CC(C)n1c(NCc2c[nH]c3ccccc23)nc2ccccc21` it was -2.21% (inactive). Take `Cc1ccc(C(=O)N(Cc2ccccn2)CC2CCCO2)cc1` (stereo unspecified): the activation was -2.73% (inactive). Regarding `CCc1cc2c(=O)c(-c3nc4ccccc4n3C)c(CCCC(=O)O)oc2cc1OC(=O)C(C)(C)C`, the activation is -2.32% (inactive). The same measure for `COc1ccc(C(=O)Nc2ccc3c(c2)OCO3)cc1OC`: 16.7% (active). The same measure for `CCCCNC(=O)C[C@H]1C[C@@]2(C(=O)OC)C(=C[C@H](COCc3ccccc3)O[C@@H]2C)N(Cc2ccc(Cl)cc2Cl)C1=O`: -3.4% (inactive); for `COC(=O)C1=CN(Cc2ccc(OC)c(OC)c2)C=C(C(=O)OC)C1c1cccs1`: -1.26% (inactive); for `COc1cccc(C(=O)Nc2nnc(S(=O)(=O)N3CCOCC3)s2)c1`: -2.26% (inactive). On to `O=C(CCl)NC1CCCCN(Cc2cccc(C(F)(F)F)c2)C1=O` (stereo unspecified), for which the activation is -2.12% (inactive). The same measure for `O=C(NCc1ccncc1)C(=O)NCc1ccco1`: -0.15% (inactive); for `C=CCN1C(=O)[C@@H](CC(=O)NCCCOCCCC)[C@]2(C(=O)OCC)CCCCC/C=C/12`: -1.57% (inactive); for `Cc1ccc(S(=O)(=O)N2C[C@@H]3CCCC[C@@H]3[C@@H](C)[C@H]2c2cn(Cc3ccccc3)c3ccc(F)cc23)cc1`: -2.92% (inactive). In the case of `CN(C)c1ccc(NC(=O)NC2CCCCN(Cc3ccc(Cl)cc3)C2=O)cc1` (stereo unspecified) it was -1.53% (inactive); in that of `CCOC(=O)[C@]12CCCCC/C=C\1N(Cc1ccc(OC)cc1)C(=O)[C@H]2CC(=O)N1CCOCC1`, -3.81% (inactive).

With `Cc1cc(C)n2c(Nc3c(C)cccc3C)c(CCc3ccccc3)nc2n1`, the activation is 0.46% (inactive). The same measure for `O=C(CSc1nc2ccccc2n1Cc1ccccc1Cl)N/N=C\c1c[nH]c2ccccc12`: -4.04% (inactive); for `COc1cccc(C(=O)NNS(=O)(=O)c2ccc(F)cc2)c1`: -0.53% (inactive). In the case of `Cc1ccc(NC(=S)N2CCN(c3ncccn3)CC2)cc1C` it was 2.65% (inactive). As to `Cc1nc2ccc(NC(=S)N3CCC(C)CC3)cc2nc1C`, the activation was 7.91% (active).

`CC1CCCCC1NC(=O)CN1CCC(O)(c2ccc3c(c2)OCO3)CC1` (stereo unspecified): the activation was 8.42% (active). In the case of `CC(=O)N1CCCN(C2=Nc3ccccc3Sc3ccccc32)CC1` it was -0.9% (inactive); in that of `O=C(NCCC1=CCCCC1)C1CCN(S(=O)(=O)c2ccc(Cl)s2)CC1`, -6.89% (inactive); in that of `COc1ccc(S(=O)(=O)Nc2ccc3c(c2)C(=O)N([C@H](C)CO)C[C@H](C)[C@@H](CN(C)C)OCCCC[C@H](C)O3)cc1`, -4.35% (inactive). In the case of `O=C(O)c1ccc(COc2c(F)c(F)cc(F)c2F)o1` it was 8.75% (active); in that of `CSc1nnc(SCc2nc3sc(C(=O)O)c(C)c3c(=O)[nH]2)s1`, -1.68% (inactive). In the case of `COC(=O)c1ccc(/C=N/N2C(C)CCCC2C)cc1` (stereo unspecified) it was -1.42% (inactive).

Turning to `Clc1ccc(-n2c(COc3ccccc3)nnc2SCc2nc3ccccc3[nH]2)cc1`, the activation is -4.61% (inactive). In the case of `CC(C)CCC(C)NC(=O)c1ccc2nccnc2c1` (stereo unspecified) it was 0.02% (inactive).
